In the library only some 10% were active in any assay of this set; here they are far more common.
JMJD2A Tudor: JMJD2A Tudor domain (human) inhibition | O75164 | AlphaScreen JMJD2A-Tudor / H3K4me3 peptide binding | Potency, µM (doses to about 114 µM), without a hit: top-dose activity change, negative = inhibition, usual class: inhibitors | hit rate 4.4% among 390,000; also: % is scaled to controls: 0 for no effect and ±100 for the full control effect; nearly all actives have a fitted effect of over 50% in size
GLS inh: blocks human kidney-isoform glutaminase activity; O94925; GLS enzymatic activity, qHTS titration; Potency, µM (series often up to 45.5 µM), inactives show top-dose activity change, negative = inhibition, usual class: inhibitors; AID 624170; hit rate 0.21% among 410,000; also: % is scaled to controls: 0 for no effect and ±100 for the full control effect
Target sequence (O94925 whole entry, looked up, canonical isoform): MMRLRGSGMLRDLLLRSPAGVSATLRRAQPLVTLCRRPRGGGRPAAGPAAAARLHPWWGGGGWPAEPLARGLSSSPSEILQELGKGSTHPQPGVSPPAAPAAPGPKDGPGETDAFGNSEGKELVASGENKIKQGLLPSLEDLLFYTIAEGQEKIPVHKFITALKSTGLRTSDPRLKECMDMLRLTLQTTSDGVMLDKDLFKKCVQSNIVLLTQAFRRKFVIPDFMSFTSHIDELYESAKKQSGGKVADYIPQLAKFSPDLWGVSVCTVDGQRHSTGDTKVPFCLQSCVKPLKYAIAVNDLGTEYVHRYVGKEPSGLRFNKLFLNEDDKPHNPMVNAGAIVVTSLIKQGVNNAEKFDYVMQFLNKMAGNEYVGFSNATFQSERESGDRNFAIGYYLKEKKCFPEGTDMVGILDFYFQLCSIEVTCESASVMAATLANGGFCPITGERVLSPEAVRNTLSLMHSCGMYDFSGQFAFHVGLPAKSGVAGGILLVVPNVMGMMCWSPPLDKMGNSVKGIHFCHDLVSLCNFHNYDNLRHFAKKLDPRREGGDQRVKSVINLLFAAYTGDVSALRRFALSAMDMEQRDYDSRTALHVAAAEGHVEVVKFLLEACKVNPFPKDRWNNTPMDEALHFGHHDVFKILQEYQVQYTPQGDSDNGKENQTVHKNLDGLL
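Enzyme dispensed in phosphate buffer (45 mM, pH 8.2, 0.02% Tween-20), compounds pinned in, then 1 mM L-glutamine solution and the glutamate oxidase–HRP–Amplex Red mix added; fluorescence read immediately and again after 30 min at room temperature.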
BAZ2B block: blocks human BAZ2B; hit rate 4.4% among 360,000; Q9UIF8; Potency, µM (top dose mostly 114 µM), inactives show at the top dose activity change, negative = inhibition, usual class: inhibitors; AlphaScreen BAZ2B-H3K14Ac peptide displacement; also: % is scaled to controls: 0 for no effect and ±100 for the full control effect; nearly all actives have a fitted effect of over 60% in size
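BAZ2B 50 nM plus b-H3(5-23)K14Ac 50 nM, PBS pH 7.4/0.01% Tween-20, 30 min RT; compound added (max 110 uM), 30 min RT; streptavidin donor/Ni-chelate acceptor beads 10 ug/mL final, 20 min dark; AlphaScreen read.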
HP1b binding inh: inhibitors of HP1-beta chromodomain binding to methylated histone tails. hit rate 0.56% among 390,000. Potency, µM (doses to about 114 µM), for inactives: top-dose activity change, negative = inhibition, hits mostly inhibitors. AlphaScreen HP1-beta / biotin-H3K9me3 peptide binding. P83916; also: nearly all actives have a fitted effect of over 70% in size
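HP1-beta protein (50 nM final) preincubated 30 min at room temperature with biotinylated H3(1-18)K9me3 peptide (50 nM) in PBS pH 7.4, 0.01% Tween-20, then compound added for 30 min. AlphaScreen streptavidin donor/nickel chelate acceptor beads (10 ug/mL final), 30 min dark, luminescence read.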
L3MBTL1 block: inhibitors of human L3MBTL1; hit rate 0.66% among 230,000; Potency, µM (top dose mostly 57.1 µM), for inactives: at the top dose activity, negative = inhibition, most hits filed as inhibitors; AlphaScreen L3MBTL1–H3K9me1 peptide binding; also: % is scaled to controls: 0 for no effect and ±100 for the full control effect; nearly all actives have a fitted effect of over 60% in size
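L3MBTL1 50 nM + b-AHA-H3(1-15)K9me1 75 nM, 30 min RT; compound added, 30 min RT; streptavidin donor/Ni-chelate acceptor beads 10 ug/mL each final, 30 min RT dark; AlphaScreen read.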
G9a inh: inhibitors of human histone lysine methyltransferase G9a; Q96KQ7; Potency, µM (series often up to 102 µM), for the others: top-dose activity, negative = inhibition, actives largely listed as inhibitors; AID 504332; G9a H3K9 monomethylation, AlphaScreen, 2 h; hit rate 8.8% among 350,000; also: % is scaled to controls: 0 for no effect and ±100 for the full control effect; nearly all actives have a fitted effect of over 75% in size
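AlphaScreen detection with an anti-monomethyl H3K9 antibody quantified product after a 2 h room-temperature reaction containing 500 nM biotinylated H3K9 peptide, 20 µM SAM and 20 nM enzyme, which had been preincubated 15 min with compound.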
* = called active by the depositor; u = inconclusive; x = no result given; [ ] = another dose, or the depositor's remark. Calls follow the shape of the dose curve; as a rule, active = well fitted curve in the direction sought with a large enough effect; inconclusive = small, poorly fitted or top-dose-only effect, or another doubt; inactive = no such curve, though single readings can be large; an effect the other way counts as inactive or inconclusive. Potency is read from the fitted curve at half-maximal effect.

SMILES	JMJD2A Tudor	GLS inh	BAZ2B block	HP1b binding inh	L3MBTL1 block	G9a inh
N#CC1=C2SCN(Cc3ccccc3)CN2C(=O)CC1c1ccc2c(c1)OCO2 (configuration not stated)	50.1µM*	-3.6%	50.1µM*	u	-7.6%	u
CCOC(=O)c1sc(NS(=O)(=O)c2ccc(C)cc2)nc1C	-7.1%	20.4%	u	38.6%	-1.0%	50.1µM*
CC(=O)c1cccc(-n2c(=O)c3c4c(sc3n(CC(=O)c3ccc(Cl)cc3)c2=O)CN(C(C)=O)CC4)c1	-14.9%	-10.6%	0.8%	6.7%	x	-15.4%[59 µM]
COc1ccc(C(=O)Nc2c(N)nc(SCC(=O)Nc3ccc(NC(C)=O)cc3)[nH]c2=O)cc1	-6.2%	-5.0%	-0.1%	11.4%	x	46.0%[12.7 µM]
CCC(=O)Oc1ccc(C/C(=N\O)c2ccc(O)cc2O)o1	u	u	u	16.9%	31.6µM*	12.6µM*
Cn1c(=O)oc2cc(S(=O)(=O)NCc3ccccn3)ccc21	-13.4%	0.7%	-38.8%	13.3%	x	12.6µM*
COc1ccc(/C=N/Nc2cc(C)nc3ccc(Br)cc23)cc1	u	-0.3%	u	u	x	-6.0%[2.33 µM]
NS(=O)(=O)c1ccc(-c2ccc(/C=C3\NC(=S)NC3=O)o2)cc1	25.1µM*	-7.6%	50.1µM*	u	12.6µM*	8.91µM*
CSc1ccc(S(=O)(=O)NCCCn2ccnc2)cc1	-23.4%	0.5%	-22.5%	19.8%	2.3%	51.5%
CC(=O)c1ccc(NC(=O)CSC2=NS(=O)(=O)c3cc(Cl)ccc3N2)cc1	-11.0%	22.1%	-7.7%	8.2%	-2.7%	u
COc1ccc(Nc2nc(N)c3cc(OC)c(OC)cc3n2)cc1	u	6.8%	u	-0.9%	x	u
N#Cc1c(NC(=O)c2cc([N+](=O)[O-])ccc2N2CCOCC2)sc2c1CCCC2	u	-5.6%	56.2µM*	-22.9%	-11.1%	u
N#Cc1ccccc1Cn1c(=O)n(CCCC(=O)NCc2ccccc2Cl)c(=O)c2ccccc21	-15.1%	-11.0%	1.0%	12.2%	x	0.1%[59 µM]
CCOc1ccc(NC(=O)CC2CC(C)(C)OC2=O)cc1 (configuration not stated)	-1.5%[11.4 µM]	3.1%	-1.5%	-15.0%	7.1%	-2.8%[59 µM]
O=c1c2[nH]c3ccsc3c2cnn1Cc1ccccc1F	-2.7%	x	x	x	x	x
S=C(Nc1ccc(N2CCOCC2)cc1)Nc1ccc2nc(-c3ccco3)c(-c3ccco3)nc2c1	u	39.4%	u	-53.4%	x	31.6µM*
Cc1noc(C)c1C(=O)NNc1cc(Cl)ccc1Cl	-8.1%	47.1%	-16.4%	1.2%	-4.9%	79.4µM*
CCN(CC)C(=O)C1CCCN(Cc2cccc(F)c2)C1 (configuration not stated)	3.16µM*	3.3%	u	-45.7%	3.7%	u
CCOc1ccc(-n2c(Cc3cc(=O)[nH]c(=O)[nH]3)nnc2SCC(=O)OC)cc1	-19.7%	-6.9%	6.2%	7.9%	-1.0%	u
Cc1cccc(NC(=O)C(C)OC(=O)c2ccccc2NS(=O)(=O)c2cc(C)c(C)c([N+](=O)[O-])c2)c1 (configuration not stated)	-25.7%	1.0%	-11.2%	13.1%	-11.9%	-18.7%[59 µM]
O=[N+]([O-])c1ccc(-c2nn(-c3ccccc3)cc2/C=N/n2c(-c3cccs3)n[nH]c2=S)cc1	-22.1%	2.1%	0.9%	33.1%	x	x
CCCOc1ccc(N)cc1N	56.2µM*	36.6%	28.2µM*	u	-10.2%	5.01µM*
O=C(O)C1C2C=CC(O2)C1C(=O)Nc1ccc(S(=O)(=O)N2CCc3ccccc32)cc1 (configuration not stated)	-35.0%	1.1%	-6.0%	3.2%	u	11.2µM*
CSc1nc2c(c(=O)[nH]c(=O)n2C)n1CCCc1ccccc1	-5.4%	14.4%	-1.7%	31.2%	x	70.8µM*
CCCC(=O)Nc1nnc(SCc2cc(=O)n3cccc(C)c3n2)s1	-6.2%	8.6%	1.4%	26.9%[57 µM]	x	1.5%[59 µM]
SMILES	JMJD2A Tudor	GLS inh	BAZ2B block	HP1b binding inh	L3MBTL1 block	G9a inh
NC(=S)Nc1cccc(-c2n[nH]c(=S)o2)c1	u	24.5%	-20.8%	12.3%	-0.3%	39.8µM*
COc1ccc(OCC(O)CN2CCN(Cc3ccc4c(c3)OCO4)CC2)cc1 (configuration not stated)	-12.7%	0.4%	-11.6%	27.5%	-2.6%	20µM*
CCc1ccccc1Nc1nn2c(=O)c3ccc(C(=O)NC4CCCCC4)cc3nc2s1	-12.8%	-6.3%	-5.9%	21.0%	x	4.1%[59 µM]
CCOC(=O)C1CCCN(C2=NC(=O)/C(=C/c3ccc(OC)c(OC)c3)S2)C1 (configuration not stated)	-15.4%	-0.3%	-10.8%	32.2%	x	12.6%
COC(=O)C1Cc2c([nH]c3ccccc23)CN1 (configuration not stated)	-29.5%	11.5%	-31.6%	23.3%	-0.5%	39.8µM*
NC(=O)c1c(NC(=O)Cn2cnc([N+](=O)[O-])n2)sc2c1CCCC2	-17.8%	18.3%	-27.7%	11.2%[57 µM]	x	u
Cc1ccc(CN2CCSc3ccc(C(=O)N4CCN(c5ccc(Cl)cc5)CC4)cc32)cc1	u	-6.3%	-37.4%	6.1%	x	3.16µM*
CCOC(=O)C(NS(=O)(=O)c1ccccc1)(C(F)(F)F)P(=O)(OCC(C)C)OCC(C)C (configuration not stated)	-15.8%	9.0%	2.3%	13.2%	x	10µM*
O=C(CSc1nnc(Cc2cccs2)n1-c1ccc(Cl)cc1)NCc1ccc2c(c1)OCO2	-18.3%	-7.5%	-36.5%	41.1%	-6.3%	50.1µM*
CCc1ccc(-n2c(C)cc(/C=N/NC(=O)c3ccncc3)c2C)cc1	u	-8.9%	39.8µM*	-3.0%	-27.0%	x
CC(=O)Nc1ccc(NC(=O)C2CCN(S(=O)(=O)c3ccc4c(c3)CCCC(=O)N4)CC2)cc1	-5.5%	-3.1%	7.6%[57.1 µM]	40.6%	x	3.6%[59 µM]
CCCN1CCN(C(=S)Nc2ccc3nc(N4CCN(CC)CC4)cc(C)c3c2)CC1	-25.7%	0.0%	-19.4%	-7.5%	x	44.7µM*
Cc1cc(CNC(=O)CC2C(=O)NCCN2Cc2ccccc2)nn1C (configuration not stated)	-9.7%	1.9%	-2.3%	51.4%	x	44.7µM*
CCc1nnc(NS(=O)(=O)c2ccc(NC(=S)NC(=O)/C=C/c3ccc(OC)cc3)cc2)s1	31.6µM*	23.9%	u	u	-15.2%	50.1µM*
CCOc1ccc(OCC(=O)Nc2cc3c(cc2C(=O)O)OCCCO3)cc1	-16.7%	2.9%	1.8%	36.0%	x	14.1µM*
O=C(NCc1cccnc1)C1CC(c2ccccc2Cl)=NO1 (configuration not stated)	-17.0%	-3.5%	-4.6%	-8.3%	8.1%	20.7%

High-throughput results from PubChem.
